Compounds without any hit were thinned out: in the full panel of roughly 83,000, 20% have a hit.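 Step 1: grow cells in 96-well plates. Step 2: add test compound at a single concentration. Step 3: incubate 48 h. Step 4: record percent growth.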 Values without a mark were called inactive. Active and inactive are the calls of the source. How the source made its calls: active means growth percent below 10; inactive means the rest.
How the values were obtained:
Experiment in all cases: NCI-60 one-dose screen, 48 h (100 = growth as untreated, 0 = no growth, -100 = all killed)
[1] = system: HCT-15 colon; settings: 10 µM unless noted
[2] = system: HT29 colon; settings: 10 µM unless noted
[3] = system: SNB-75 CNS; settings: 10 µM unless noted
[4] = system: SNB-19 CNS; settings: 10 µM unless noted
[5] = system: U251 CNS; settings: 10 µM unless noted
[6] = system: PC-3 prostate; settings: 10 µM unless noted
[7] = system: SK-MEL-5 melanoma; settings: 10 µM unless noted
[8] = system: UACC-62 melanoma; settings: 10 µM unless noted
[9] = system: LOX IMVI melanoma; settings: 10 µM unless noted
[10] = system: SK-MEL-28 melanoma; settings: 10 µM unless noted
[11] = system: SK-MEL-2 melanoma; settings: 10 µM unless noted
[12] = system: EKVX NSCLC; settings: 10 µM unless noted
[13] = system: SN12C renal; settings: 10 µM unless noted
[14] = system: UO-31 renal; settings: 10 µM unless noted
[15] = system: TK-10 renal; settings: 10 µM unless noted
[16] = system: ACHN renal; settings: 10 µM unless noted
[17] = system: CAKI-1 renal; settings: 10 µM
[18] = system: A498 renal; settings: 10 µM unless noted
[19] = system: CCRF-CEM leukemia; settings: 10 µM unless noted
[20] = system: MOLT-4 leukemia; settings: 10 µM unless noted

Row | SMILES | growth [1] | growth [2] | growth [3] | growth [4] | growth [5] | growth [6] | growth [7] | growth [8] | growth [9] | growth [10] | growth [11] | growth [12] [%] | growth [13] | growth [14] | growth [15] | growth [16] | growth [17] | growth [18] | growth [19] | growth [20]
1 | CC1=C2C(=C[C@@](C)(COS(N)(=O)=O)[C@@H]2O)C(=O)[C@](C)(O)C12CC2 | 67.6% | 56.8% | 72.6% | 72.4% | 71.8% | 58.5% | 89.5% | 62.1% | 77% | 87.6% | 41.2% | 94.9 | 81.2% | 54.6% | 95.9% | 47.4% | 85.8% | 55.7% | 98.2% | 97.3%
2 | Cc1ccc(C2CC(c3ccc(Nc4nc(NCCO)nc(Nc5ccc(Cl)cc5)n4)cc3)=Nc3c(N)nc(N)nc3N2)cc1 (stereo not given) | -81.7% (active) | -90.8% (active) | 112% | -90.3% (active) | -96.8% (active) | -32.7% (active) | 67.5% | 107% | -93.9% (active) | 110% | 99% | 33.1 | -65.8% (active) | -91.6% (active) | -84.5% (active) | -36.6% (active) | -9.94% (active) | 77.9% | -23.2% (active) | -29.3% (active)
3 | O=C1[C@@H]2Cc3c([nH]c4ccccc34)[C@H](c3c(Cl)cccc3Cl)N2C(=O)CN1C1CCN(Cc2ccccc2)CC1 | -25.7% (active) | 2.12% (active) | 62% | 61.8% | 38.9% | 41.8% | 45.2% | 90.2% | -80% (active) | 14.6% | 85.7% | 53.6 | 15.5% | 14% | 89.2% | 43.5% | 74.3% | 66.3% | 3.54% (active) | 12.8%
4 | O=C(NNc1nc2cc(F)cc(F)c2n2cccc12)c1ncccn1 | 26.2% | 25.4% | -7.95% (active) | 20% | 14.4% | 31.6% | -40.9% (active) | 2.21% (active) | 5.13% (active) | 22.8% | 23.2% | 11.1 | 15.7% | 16% | 26% | 9.54% (active) | 17.4% | 23.8% | 7.19% (active) | 13%
5 | COc1cc(NC2=C(Cl)C(=O)c3nc(C)ccc3C2=O)cc(OC)c1 | -66.2% (active) | 24.9% | -4.09% (active) | 30.4% | 36.8% | 28% | -74.9% (active) | -43.6% (active) | -82.6% (active) | -73.1% (active) | 5.03% (active) | 74.7 | -63.3% (active) | -94.6% (active) | -50.1% (active) | -99.6% (active) | -96.5% (active) | 71.1% | 2.72% (active) | 8.29% (active)
6 | CC1COc2c(N3CCN(C)CC3)c(F)cc3c(=O)c(C(=O)N/N=C/c4cc[nH]c4)cn1c23 (stereo not given) | 47.1% | 14.6% | 74.4% | 9.01% (active) | -41.6% (active) | 27.9% | 25.3% | 76% | -88.5% (active) | 57.3% | 83.5% | 33.3 | 49.3% | 54% | 87.8% | 43.8% | 47.6% | 40.6% | -35.9% (active) | 9.4% (active)
7 | O=C(/C=C/c1cccc(O)c1)c1ccc(O)cc1 | 49.6% | 80.7% | 103% | 74.9% | 43.3% | 65.3% | 96.9% | 80% | 32.2% | 101% | 107% | 98.4 | 65.6% | 72.6% | 98.3% | 75.1% | 65.3% | 114% | 37% | 91.7%
8 | NC(=O)c1c(NC(=O)c2cccc(C(F)(F)F)c2F)sc2c1CCC(=O)C2 | 7.63% (active) | 8.55% (active) | 40.2% | 18% | 15.9% | 17.9% | -3.83% (active) | 11.1% | 19.2% | 33.9% | 102% | 40.8 | 27.2% | -7.62% (active) | 29.8% | 6.7% (active) | -8.99% (active) | 70.9% | 11.7% | 13.5%
9 | Cc1cnc2nc(NN)[nH]n12 | 101% | 103% | 95.6% | 95.3% | 101% | 98.3% | 99.8% | 95.6% | 87.5% | 108% | 102% | 98.5 | 98.6% | 81.3% | 105% | 98.4% | 86.2% | 111% | 102% | 102%
10 | Cc1[nH]nc2ccc(-c3nc4cnc(N5CCN(C)CC5)cn4c3Nc3ccc(F)cc3Br)cc12 | 27.8% | 4.1% (active) | 82.7% | 45.4% | 14.4% | 47.6% | 75.4% | 17.9% | -10.4% (active) | 62.8% | 91.1% | 86.1 | 29.9% | 50.4% | 65% | 48.3% | 21% | 82.3% | 3.21% (active) | 39.4%
11 | O=S(=O)(Nc1ccc(I)c(Cl)c1)c1ccc(-c2cnc(C3CC3)o2)cc1 | 27.8% | 8.12% (active) | -13% (active) | 42.7% | 31% | 20.4% | 16.8% | 31.2% | 36.1% | 59.7% | 43.7% | 42.5 | 42.9% | 51.7% | 53.3% | 41.5% | 6.99% (active) | 2.08% (active) | 14.1% | 29.2%
12 | C#CCOc1ccc(/C=N/Nc2nc(-c3cc(Cl)ccc3Cl)cs2)cc1 | 81.7% | 110% | 77.3% | 104% | 98.6% | 87.1% | 97.8% | 80.3% | 97.7% | 110% | 113% | 73.6 | 88.7% | 68.5% | 148% | 97.8% | 77.1% | 83.6% | 94.7% | 86.3%
13 | Cn1c2ccc(Br)cc2c2c3c(c4c5cc(F)ccc5oc4c21)C(=O)N(O)C3=O | 89.2% | 101% | 70% | 74.3% | 79.8% | 68% | 90.3% | 80.2% | 61.9% | 112% | 110% | 90.1 | 90.2% | 75.4% | 142% | 78% | 69.2% | 94.2% | 14.7% | 43%
14 | CCCCSc1nnc(-c2ccc(-c3ccc(Cl)cc3)nc2C)o1 | 92.6% | 97.2% | 90.3% | 97.8% | 104% | 91.9% | 99.3% | 84.1% | 101% | 99.9% | 106% | 95.4 | 98.2% | 93.4% | 109% | 104% | 95.4% | 71% | 99.7% | 96.3%
15 | O=S(=O)(Nc1ccc(-c2nc(-c3cccc(O)c3)c(-c3ccnc(Br)c3)[nH]2)cc1)c1ccccc1 | 13.3% | 31.8% | 5.4% (active) | 30.2% | 30.3% | 9.21% (active) | -26.4% (active) | 16.4% | -25% (active) | 33.1% | 23.5% | 53.3 | 44.3% | 24.7% | 55.7% | 28.4% | 25.6% | 49.4% | -2.56% (active) | -20.9% (active)

Reference: PubChem BioAssay (NCI)
